According to the supplement of paper PMC11732987, “Enantioselective OTUD7B fragment discovery through chemoproteomics screening and high-throughput optimisation” (Communications Chemistry, 2025):
A number with no mark means an inactive call.

Assays:
Assay in all cases: log2 ratio of Biotin-Ahx-Ub-VS probe labelling (fragment/DMSO); higher = less target engagement (more negative = stronger competition), active = hit call of the paper (q ≤ 0.05, log2 ratio ≤ -1)
Conditions in all cases: compound concentration: 200 uM; treatment time: 3 h
ALG13 = target: T1, ALG13 (UniProt Q9NP73)
T1 sequence (whole entry): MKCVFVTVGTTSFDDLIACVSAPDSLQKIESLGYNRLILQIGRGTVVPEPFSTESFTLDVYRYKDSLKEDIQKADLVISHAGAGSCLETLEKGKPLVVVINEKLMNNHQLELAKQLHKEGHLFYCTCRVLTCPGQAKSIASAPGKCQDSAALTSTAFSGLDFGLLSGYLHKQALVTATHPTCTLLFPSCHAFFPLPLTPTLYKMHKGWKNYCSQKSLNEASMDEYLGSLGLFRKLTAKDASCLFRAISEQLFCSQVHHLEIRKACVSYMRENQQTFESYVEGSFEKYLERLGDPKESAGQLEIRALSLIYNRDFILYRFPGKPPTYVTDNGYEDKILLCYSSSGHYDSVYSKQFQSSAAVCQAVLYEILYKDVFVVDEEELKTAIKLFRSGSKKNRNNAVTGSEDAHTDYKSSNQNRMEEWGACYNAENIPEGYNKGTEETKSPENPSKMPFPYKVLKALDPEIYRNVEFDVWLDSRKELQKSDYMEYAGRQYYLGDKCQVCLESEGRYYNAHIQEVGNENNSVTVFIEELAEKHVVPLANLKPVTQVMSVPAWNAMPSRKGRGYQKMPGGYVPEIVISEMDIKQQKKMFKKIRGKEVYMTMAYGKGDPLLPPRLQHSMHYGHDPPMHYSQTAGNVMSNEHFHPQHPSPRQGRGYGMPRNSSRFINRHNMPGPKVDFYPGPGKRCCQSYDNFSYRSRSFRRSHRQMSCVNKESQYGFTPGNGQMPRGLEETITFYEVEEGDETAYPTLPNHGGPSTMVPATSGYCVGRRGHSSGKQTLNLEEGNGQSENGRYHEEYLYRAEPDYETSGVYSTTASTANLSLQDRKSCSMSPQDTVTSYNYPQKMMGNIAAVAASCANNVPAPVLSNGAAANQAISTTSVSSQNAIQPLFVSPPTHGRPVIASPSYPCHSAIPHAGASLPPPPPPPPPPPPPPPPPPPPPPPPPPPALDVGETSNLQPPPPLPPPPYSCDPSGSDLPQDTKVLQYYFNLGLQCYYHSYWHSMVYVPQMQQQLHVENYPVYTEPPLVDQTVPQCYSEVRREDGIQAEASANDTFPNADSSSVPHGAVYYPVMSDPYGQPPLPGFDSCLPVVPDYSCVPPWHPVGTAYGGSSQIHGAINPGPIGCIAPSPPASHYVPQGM
Method in brief: (§1)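 Fragment (200 µM) or vehicle was incubated for 3 h with triplicate HEK293T lysate samples of 495 µg, which were then treated with Biotin-Ahx-Ub-VS at 0.5 µM final for 1 h. Labelled DUBs were enriched on NeutrAvidin, digested with LysC and trypsin, and analysed by diaPASEF LC-MS/MS. Values are average log2 fragment/vehicle ratios from an unpaired t-test on global-median-normalised Spectronaut label-free quantities, using proteins with ≥2 unique peptides.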

ATXN3 = ATXN3 (UniProt P54252)
Method in brief: as §1

BAP1 = target: T2, BAP1 (UniProt Q92560)
T2 sequence (whole entry): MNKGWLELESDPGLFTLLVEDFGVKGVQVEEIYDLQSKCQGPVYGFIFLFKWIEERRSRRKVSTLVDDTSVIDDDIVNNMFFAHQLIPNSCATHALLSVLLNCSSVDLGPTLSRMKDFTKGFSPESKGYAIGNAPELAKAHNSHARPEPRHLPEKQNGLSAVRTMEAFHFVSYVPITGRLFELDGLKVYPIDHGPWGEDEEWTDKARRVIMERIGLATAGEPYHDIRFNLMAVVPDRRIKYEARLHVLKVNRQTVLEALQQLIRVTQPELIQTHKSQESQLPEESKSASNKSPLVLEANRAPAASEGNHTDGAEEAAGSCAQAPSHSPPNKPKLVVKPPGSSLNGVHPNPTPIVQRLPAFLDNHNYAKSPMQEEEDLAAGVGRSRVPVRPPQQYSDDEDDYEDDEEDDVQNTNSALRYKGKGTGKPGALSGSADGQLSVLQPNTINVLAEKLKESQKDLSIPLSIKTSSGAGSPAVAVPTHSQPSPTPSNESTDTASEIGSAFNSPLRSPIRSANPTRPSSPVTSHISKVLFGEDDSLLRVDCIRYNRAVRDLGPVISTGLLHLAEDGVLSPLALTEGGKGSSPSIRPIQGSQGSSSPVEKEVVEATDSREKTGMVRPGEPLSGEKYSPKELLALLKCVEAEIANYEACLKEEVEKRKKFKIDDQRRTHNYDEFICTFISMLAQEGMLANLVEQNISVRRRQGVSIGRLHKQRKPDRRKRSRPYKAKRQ
Method in brief: as §1

EIF3F = EIF3F (UniProt O00303)
Method in brief: as §1

EIF3H = EIF3H (UniProt O15372)
Method in brief: as §1

FAM105A = target: T3, FAM105A (UniProt Q9NUU6)
T3 sequence (whole entry): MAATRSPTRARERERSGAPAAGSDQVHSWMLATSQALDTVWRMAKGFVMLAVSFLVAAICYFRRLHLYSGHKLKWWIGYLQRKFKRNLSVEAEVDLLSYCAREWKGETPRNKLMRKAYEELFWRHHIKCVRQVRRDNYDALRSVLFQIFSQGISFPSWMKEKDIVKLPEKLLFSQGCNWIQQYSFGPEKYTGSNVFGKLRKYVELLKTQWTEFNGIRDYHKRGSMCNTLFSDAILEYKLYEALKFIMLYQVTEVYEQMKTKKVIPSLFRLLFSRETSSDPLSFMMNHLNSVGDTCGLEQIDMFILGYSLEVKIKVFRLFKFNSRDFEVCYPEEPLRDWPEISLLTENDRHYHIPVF
Method in brief: as §1

OTUB1 = OTUB1 (UniProt Q96FW1)
Method in brief: as §1

OTUD4 = target: T4, OTUD4 (UniProt Q01804)
T4 sequence (whole entry): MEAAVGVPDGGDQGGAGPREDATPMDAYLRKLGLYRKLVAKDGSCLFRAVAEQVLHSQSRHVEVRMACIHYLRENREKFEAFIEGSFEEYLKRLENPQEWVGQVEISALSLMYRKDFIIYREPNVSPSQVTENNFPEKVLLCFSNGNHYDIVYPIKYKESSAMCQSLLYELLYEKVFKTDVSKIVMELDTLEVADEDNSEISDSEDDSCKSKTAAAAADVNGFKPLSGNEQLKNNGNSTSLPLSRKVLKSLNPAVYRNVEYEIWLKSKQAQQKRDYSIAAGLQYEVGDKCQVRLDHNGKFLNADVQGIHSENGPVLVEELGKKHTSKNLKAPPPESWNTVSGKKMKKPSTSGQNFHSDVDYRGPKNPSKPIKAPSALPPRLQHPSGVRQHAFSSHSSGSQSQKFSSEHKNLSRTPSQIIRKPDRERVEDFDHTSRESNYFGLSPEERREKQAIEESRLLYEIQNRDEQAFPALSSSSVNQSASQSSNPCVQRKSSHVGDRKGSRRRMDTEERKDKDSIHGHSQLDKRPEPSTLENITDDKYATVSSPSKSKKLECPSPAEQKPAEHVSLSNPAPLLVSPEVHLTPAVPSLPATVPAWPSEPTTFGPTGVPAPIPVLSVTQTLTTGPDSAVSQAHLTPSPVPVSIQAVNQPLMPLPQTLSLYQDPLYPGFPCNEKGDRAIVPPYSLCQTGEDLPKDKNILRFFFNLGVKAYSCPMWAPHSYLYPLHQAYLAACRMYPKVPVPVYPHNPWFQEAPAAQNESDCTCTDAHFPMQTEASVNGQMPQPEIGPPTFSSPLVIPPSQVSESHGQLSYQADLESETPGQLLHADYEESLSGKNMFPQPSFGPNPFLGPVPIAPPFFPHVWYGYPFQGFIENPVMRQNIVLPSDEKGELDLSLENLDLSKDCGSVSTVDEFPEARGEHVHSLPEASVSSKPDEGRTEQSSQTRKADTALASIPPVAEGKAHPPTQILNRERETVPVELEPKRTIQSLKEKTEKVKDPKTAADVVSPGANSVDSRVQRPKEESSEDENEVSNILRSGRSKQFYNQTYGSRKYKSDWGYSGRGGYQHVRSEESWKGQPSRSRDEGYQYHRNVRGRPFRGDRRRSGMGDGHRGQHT
Method in brief: as §1

OTUD5 = target: T5, OTUD5 (UniProt Q96G74)
T5 sequence (whole entry): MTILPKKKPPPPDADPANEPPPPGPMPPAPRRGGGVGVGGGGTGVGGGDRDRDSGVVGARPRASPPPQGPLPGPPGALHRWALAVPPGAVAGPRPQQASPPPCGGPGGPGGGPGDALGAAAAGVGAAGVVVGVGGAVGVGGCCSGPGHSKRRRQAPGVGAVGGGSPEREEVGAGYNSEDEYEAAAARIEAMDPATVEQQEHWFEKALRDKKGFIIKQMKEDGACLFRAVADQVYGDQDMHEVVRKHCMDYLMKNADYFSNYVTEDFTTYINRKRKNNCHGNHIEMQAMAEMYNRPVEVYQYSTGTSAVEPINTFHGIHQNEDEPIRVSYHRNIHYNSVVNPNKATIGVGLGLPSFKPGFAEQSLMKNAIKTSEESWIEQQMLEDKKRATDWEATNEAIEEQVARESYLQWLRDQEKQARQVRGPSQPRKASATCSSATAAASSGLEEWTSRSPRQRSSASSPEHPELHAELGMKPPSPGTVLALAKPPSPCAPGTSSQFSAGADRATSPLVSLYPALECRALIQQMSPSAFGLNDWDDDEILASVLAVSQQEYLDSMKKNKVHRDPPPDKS
Method in brief: as §1

Sequence of ATXN3 (P54252 whole entry): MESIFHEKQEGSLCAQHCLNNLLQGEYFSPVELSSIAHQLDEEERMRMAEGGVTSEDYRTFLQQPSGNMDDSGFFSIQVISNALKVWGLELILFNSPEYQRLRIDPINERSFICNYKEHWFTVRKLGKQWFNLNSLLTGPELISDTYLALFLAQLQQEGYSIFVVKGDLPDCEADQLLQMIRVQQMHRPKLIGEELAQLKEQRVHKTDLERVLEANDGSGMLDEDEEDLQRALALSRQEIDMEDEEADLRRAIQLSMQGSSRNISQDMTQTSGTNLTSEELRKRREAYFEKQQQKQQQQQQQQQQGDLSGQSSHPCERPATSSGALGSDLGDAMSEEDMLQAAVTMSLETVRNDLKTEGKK
Sequence of OTUB1 (Q96FW1 whole entry): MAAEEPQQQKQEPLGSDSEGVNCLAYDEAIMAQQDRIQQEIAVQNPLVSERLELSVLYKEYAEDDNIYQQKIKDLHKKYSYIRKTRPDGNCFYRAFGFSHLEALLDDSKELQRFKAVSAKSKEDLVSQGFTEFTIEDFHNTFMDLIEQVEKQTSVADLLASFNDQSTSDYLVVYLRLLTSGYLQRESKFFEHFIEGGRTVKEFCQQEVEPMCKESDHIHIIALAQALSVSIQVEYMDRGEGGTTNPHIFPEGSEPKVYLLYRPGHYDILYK
Sequence of EIF3H (O15372 whole entry): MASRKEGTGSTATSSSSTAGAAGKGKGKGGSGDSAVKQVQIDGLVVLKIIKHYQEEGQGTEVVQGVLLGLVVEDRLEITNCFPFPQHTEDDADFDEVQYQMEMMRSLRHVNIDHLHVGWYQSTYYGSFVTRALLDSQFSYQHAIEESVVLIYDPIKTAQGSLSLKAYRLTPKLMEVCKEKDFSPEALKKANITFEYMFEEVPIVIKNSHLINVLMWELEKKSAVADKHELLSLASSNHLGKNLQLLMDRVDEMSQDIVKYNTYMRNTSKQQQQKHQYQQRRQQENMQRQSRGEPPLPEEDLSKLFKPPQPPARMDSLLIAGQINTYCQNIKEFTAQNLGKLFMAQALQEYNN
Sequence of EIF3F (O00303 whole entry): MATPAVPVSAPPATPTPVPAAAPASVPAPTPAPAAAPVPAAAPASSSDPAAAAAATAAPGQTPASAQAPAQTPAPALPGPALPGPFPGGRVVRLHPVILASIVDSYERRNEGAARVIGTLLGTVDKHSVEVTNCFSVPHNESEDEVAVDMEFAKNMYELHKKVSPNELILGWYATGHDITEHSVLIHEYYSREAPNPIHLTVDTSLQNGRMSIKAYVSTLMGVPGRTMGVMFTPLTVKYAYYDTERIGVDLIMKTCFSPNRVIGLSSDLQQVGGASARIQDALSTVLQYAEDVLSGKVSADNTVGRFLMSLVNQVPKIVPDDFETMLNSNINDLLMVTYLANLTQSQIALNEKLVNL

Cl.Cn1nccc1C(NC(=O)CCl)c1ccccc1 (centres undefined)
log2 ratio of Biotin-Ahx-Ub-VS probe labelling (ALG13): -0.0316 | log2 ratio of Biotin-Ahx-Ub-VS probe labelling (ATXN3): -0.49 | log2 ratio of Biotin-Ahx-Ub-VS probe labelling (BAP1): -4.27 (active) | log2 ratio of Biotin-Ahx-Ub-VS probe labelling (EIF3F): -0.145 | log2 ratio of Biotin-Ahx-Ub-VS probe labelling (EIF3H): 0.106 | log2 ratio of Biotin-Ahx-Ub-VS probe labelling (FAM105A): 0.0639 | log2 ratio of Biotin-Ahx-Ub-VS probe labelling (OTUB1): -0.173 | log2 ratio of Biotin-Ahx-Ub-VS probe labelling (OTUD4): -0.894 | log2 ratio of Biotin-Ahx-Ub-VS probe labelling (OTUD5): -0.379
